Data as given in PubChem BioAssay (NCI).
The panel holds about 79,000 compounds, 15% with a hit somewhere; the sample as a whole holds those more often. Calls of active or inactive are those of the source. No stated cut-off is given here; in the data, active means growth inhibition above about 70%; inactive means the rest.

How the values were obtained:
[1] = NCI Yeast Anticancer Drug Screen. Data for the rad52 strain (AID 147);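 further: 0% = growth of vehicle-treated control cultures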; details: S. cerevisiae rad52 mutant growth inhibition, stronger effect = higher value
Outline: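 Vehicle-treated cultures served as the reference for growth inhibition of compound-exposed yeast bearing a DNA repair mutation.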

[2] = NCI Yeast Anticancer Drug Screen. Data for the wt1 strain (AID 149);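 further: 0% = growth of vehicle-treated wt1 cultures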; details: S. cerevisiae wt1 strain (SPY 50644) growth inhibition, stronger effect = higher value
Outline: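 Vehicle-normalised growth inhibition; strain wt1; compound exposure.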

[3] = NCI Yeast Anticancer Drug Screen. Data for the rad50EPP+ strain (AID 151);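 further: 0% = growth of vehicle-treated control cultures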; details: S. cerevisiae rad50 mutant strain, stronger effect = higher value
Outline: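 In this screen, rad50EPP+ yeast were exposed to compounds. Growth inhibition was scored against vehicle-treated controls.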

[4] = NCI Yeast Anticancer Drug Screen. Data for the mgt1 strain (AID 153); details: S. cerevisiae mgt1 mutant growth inhibition, stronger effect = higher value
Outline: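 mgt1 strain exposed; growth vs vehicle control recorded as inhibition.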

[5] = NCI Yeast Anticancer Drug Screen. Data for the rad50 strain (AID 155);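 further: 0% = growth of vehicle-only cultures of the same strain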; details: S. cerevisiae rad50 strain growth inhibition, stronger effect = higher value
Outline: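 A DNA repair-deficient yeast mutant serves as the test organism; compound-induced growth inhibition is calculated against vehicle-treated cells.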

[6] = NCI Yeast Anticancer Drug Screen. Data for the mec2-1 strain (AID 157); details: S. cerevisiae mec2-1 strain, stronger effect = higher value
Outline: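 Vehicle-treated cultures served as reference for growth inhibition of compound-exposed mec2-1 yeast.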

[7] = NCI Yeast Anticancer Drug Screen. Data for the rad14 strain (AID 159);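 further: 0% = growth of vehicle-treated control cultures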; details: S. cerevisiae rad14 strain growth inhibition, stronger effect = higher value
Outline: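 Vehicle-treated cultures served as the baseline for growth inhibition of a DNA repair-mutant yeast strain exposed to each compound.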

[8] = NCI Yeast Anticancer Drug Screen. Data for the sgs1 mgt1 strain (AID 161);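 further: 0% = growth of cultures given vehicle only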; details: S. cerevisiae sgs1 mgt1 strain, stronger effect = higher value
Outline: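 Read-out: growth inhibition vs vehicle controls. Cells: mutant yeast strain deficient in DNA damage repair.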

[9] = NCI Yeast Anticancer Drug Screen. Data for the CLN2oe strain (AID 163);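 further: 0% = growth of vehicle-only control cultures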; details: S. cerevisiae CLN2oe strain, stronger effect = higher value
Outline: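 Inhibition relative to vehicle-treated yeast is reported. Cells: strain with genetic alteration in cell-cycle control, grown with compound.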

[10] = NCI Yeast Anticancer Drug Screen. Data for the cln2 rad14 strain (AID 165);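 further: 0% = growth equal to vehicle treated cultures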; details: S. cerevisiae cln2 rad14 strain, stronger effect = higher value
Outline: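 Each compound was tested on cln2 rad14 yeast. Inhibition of growth was calculated against vehicle-exposed controls.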

[11] = NCI Yeast Anticancer Drug Screen. Data for the bub3 strain (AID 167); details: S. cerevisiae bub3 mutant strain, stronger effect = higher value
Outline: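 Inhibition values come from growth of compound-treated mutant yeast normalised to vehicle-treated controls.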

[12] = NCI Yeast Anticancer Drug Screen. Data for the wt2 strain (AID 169);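 further: 0% = growth of vehicle-treated yeast cultures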; details: S. cerevisiae wt2 strain growth inhibition, stronger effect = higher value
Outline: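 Inhibition of yeast growth was determined after compound treatment, normalised to controls receiving only vehicle.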

[13] = NCI Yeast Anticancer Drug Screen. Data for the mlh1 strain (AID 171);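 further: 0% = growth of vehicle-treated control cultures of the same strain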; details: S. cerevisiae mlh1 strain growth inhibition, stronger effect = higher value
Outline: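 Vehicle-normalised growth inhibition of a repair- or checkpoint-altered yeast strain following compound treatment.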

[14] = NCI Yeast Anticancer Drug Screen. Data for the sgs1 strain (AID 173);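 further: 0% = growth of vehicle-only control cultures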; details: S. cerevisiae sgs1 mutant, stronger effect = higher value
Outline: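 Screen format: yeast with repair or checkpoint alterations, compound exposure, growth read relative to vehicle.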

[15] = NCI Yeast Anticancer Drug Screen. Data for the mlh1 rad18 strain (AID 175); details: S. cerevisiae mlh1 rad18 strain growth inhibition, stronger effect = higher value
Outline: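 Vehicle-treated cultures served as the reference for growth inhibition in a yeast strain carrying DNA damage repair alterations exposed to each compound.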

[16] = NCI Yeast Anticancer Drug Screen. Data for the rad18 strain (AID 177); details: S. cerevisiae rad18 mutant growth inhibition, stronger effect = higher value
Outline: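 Test articles were incubated with altered yeast defective in DNA damage repair. Results are given as inhibition of growth versus vehicle.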

[17] = at 5.0 µM (retest, dose inferred, filed as 0.5)
[18] = at 50.0 µM (retest, dose inferred, filed as 5.0)

Measured: growth inhibition

N#CC1OB(O)c2ccccc21 (stereo not drawn)
inactive: [1]; at 1.2 µM -9% | [1]; at 3.7 µM -6% | [1]; at 11.0 µM -5% | [1]; at 33.0 µM -5% | [1]; at 100.0 µM 3% | [2]; at 1.2 µM -5% | [2]; at 3.7 µM -4% | [2]; at 11.0 µM -5% | [2]; at 33.0 µM -4% | [2]; at 100.0 µM 0% | [3]; at 1.2 µM -2% | [3]; at 3.7 µM 4% | [3]; at 11.0 µM 4% | [3]; at 33.0 µM 17% | [3]; at 100.0 µM 26% | [4]; at 1.2 µM -7% | [4]; at 3.7 µM -4% | [4]; at 11.0 µM -2% | [4]; at 33.0 µM 0% | [4]; at 100.0 µM -3% | [5]; at 1.2 µM -13% | [5]; at 3.7 µM -10% | [5]; [17] -126% | [5]; at 11.0 µM 4% | [5]; at 33.0 µM 10% | [5]; at 50.0 µM 58.2% | [5]; at 100.0 µM 11% | [6]; at 1.2 µM 1% | [6]; at 3.7 µM 0% | [6]; [17] -51% | [6]; at 11.0 µM 3% | [6]; at 33.0 µM 1% | [6]; [18] -27% | [6]; at 50.0 µM 27.9% | [6]; at 100.0 µM -7% | [7]; at 1.2 µM -3% | [7]; at 3.7 µM 0% | [7]; at 11.0 µM -2% | [7]; at 33.0 µM -2% | [7]; at 100.0 µM 1% | [8]; [17] -61% | [8]; [18] -2% | [8]; at 50.0 µM 27.1% | [9]; at 1.2 µM 0% | [9]; at 3.7 µM -2% | [9]; at 11.0 µM 1% | [9]; at 33.0 µM -7% | [9]; at 100.0 µM -2% | [10]; [17] -57% | [10]; [18] -42% | [10]; at 50.0 µM 21% | [11]; at 1.2 µM -11% | [11]; at 3.7 µM -10% | [11]; [17] -64% | [11]; at 11.0 µM -6% | [11]; at 33.0 µM -10% | [11]; [18] -36% | [11]; at 50.0 µM 69.7% | [11]; at 100.0 µM -4% | [12]; at 1.2 µM 0% | [12]; at 3.7 µM 0% | [12]; at 11.0 µM -1% | [12]; at 33.0 µM -2% | [12]; at 100.0 µM -2% | [13]; at 1.2 µM 7% | [13]; at 3.7 µM -5% | [13]; at 11.0 µM -6% | [13]; at 33.0 µM -6% | [13]; at 100.0 µM -7% | [14]; at 1.2 µM 1% | [14]; at 3.7 µM 1% | [14]; at 11.0 µM 2% | [14]; at 33.0 µM 1% | [14]; at 100.0 µM 1% | [15]; [17] -115% | [15]; [18] 7% | [15]; at 50.0 µM 60.9% | [16]; at 1.2 µM -4% | [16]; at 3.7 µM -1% | [16]; at 11.0 µM 1% | [16]; at 33.0 µM 2% | [16]; at 100.0 µM 6%
active: [5]; [18] 81%

C=CCNC1=C2C[C@@H](C)C[C@H](OC)[C@H](O)[C@@H](C)/C=C(\C)[C@H](OC(N)=O)[C@@H](OC)/C=C\C=C(/C)C(=O)NC(=CC1=O)C2=O
inactive: [1]; at 1.2 µM -16% | [1]; at 3.7 µM -21% | [1]; at 11.0 µM 46% | [2]; at 1.2 µM -26% | [2]; at 3.7 µM -53% | [2]; at 11.0 µM 41% | [3]; at 1.2 µM -33% | [3]; at 3.7 µM -43% | [3]; at 11.0 µM -46% | [3]; at 33.0 µM -30% | [3]; at 100.0 µM -1% | [4]; at 1.2 µM -72% | [4]; at 3.7 µM -44% | [4]; at 11.0 µM 57% | [5]; at 1.2 µM -33% | [5]; at 3.7 µM -12% | [5]; [17] -32% | [5]; at 11.0 µM 64% | [6]; at 1.2 µM -73% | [6]; at 3.7 µM -59% | [6]; [17] 5% | [7]; at 1.2 µM -73% | [7]; at 3.7 µM -42% | [7]; at 11.0 µM 55% | [8]; [17] -7% | [9]; at 1.2 µM -60% | [9]; at 3.7 µM -43% | [9]; at 100.0 µM 27% | [10]; [17] -4% | [11]; at 1.2 µM -49% | [11]; at 3.7 µM -12% | [11]; [17] 35%
active: [1]; at 33.0 µM 97% | [1]; at 100.0 µM 97% | [2]; at 33.0 µM 95% | [2]; at 100.0 µM 96% | [4]; at 33.0 µM 95% | [4]; at 100.0 µM 95% | [5]; at 33.0 µM 95% | [5]; [18] 96% | [5]; at 50.0 µM 90.8% | [5]; at 100.0 µM 95% | [6]; at 11.0 µM 77% | [6]; at 33.0 µM 96% | [6]; [18] 98% | [6]; at 50.0 µM 92.5% | [6]; at 100.0 µM 95% | [7]; at 33.0 µM 95% | [7]; at 100.0 µM 94% | [8]; [18] 96% | [8]; at 50.0 µM 92% | [9]; at 11.0 µM 80% | [9]; at 33.0 µM 96% | [10]; [18] 97% | [10]; at 50.0 µM 90.3% | [11]; at 11.0 µM 74% | [11]; at 33.0 µM 95% | [11]; [18] 98% | [11]; at 50.0 µM 90.4% | [11]; at 100.0 µM 94%
